A short description of test [1]: liver-stage malaria parasite load reduction – cell-based, known kinase inhibitor set, luminescence, hepatoma host viability (AID 624392).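 Note: infected cells incubated roughly two days before readout.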 As to conditions: Plasmodium liver stage in hepatoma cells, luciferase luminescence, concentration not given here; liver cell % of control: measured here: host liver cell viability; parasite % of control: stronger effect = lower value.
Test [2] is described as follows: P. berghei load reduction in hepatocytes – cell-based, HepG2, luciferase luminescence, HepG2 viability, primary screen (AID 624349; in the data active = parasite load remaining mostly below about 12%, no sharp cut-off; inactive = mostly above about 10%;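 note: 100% = mean of DMSO negative control wells on the same plate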). The conditions noted are these: P. berghei liver stage in HepG2, luciferase luminescence, concentration not given here; parasite load remaining: stronger effect = lower value; viability: measured here: HepG2 viability without parasites.
Test [3] can be described thus: signal quenchers or enhancers, Cy5 substrate/SSB – biochemical, NIH Clinical Collection, E. coli SSB, artefact control for HCV NS3 helicase inhibitor project (AID 743268). The conditions noted are these: Cy5-oligo bound E. coli SSB, fluorescence interference.
Test [4] concerns Hepatitis C virus NS3 helicase. Nature of the test: blockers of NS3h binding to DNA – biochemical, fluorescence polarization, NIH Clinical Collection, primary screen (AID 743270). As to conditions: NS3 helicase binding to Cy5-dT15 DNA, stronger effect = higher value, concentration not given here.
The target of test [5] is Single-stranded DNA-binding protein (Escherichia coli (strain K12)) (UniProt P0AGE0). Briefly: SSB-ssDNA binding inhibitors – biochemical, fluorescence polarization, NIH Clinical Collection, counter-screen for HCV NS3 helicase inhibitor project (AID 743271; in the data active = inhibition above about 28%). The conditions noted are these: E. coli SSB-DNA binding, stronger effect = higher value, concentration not given here.
The nature of test [6]: compounds distorting NS3 helicase fluorescence signal – biochemical, NIH Clinical Collection, artefact control for HCV NS3 helicase inhibitor project (AID 743272).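 Note: HCV NS3 helicase with a Cy5 labelled single stranded DNA probe.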 The conditions noted are these: fluorescence interference counterscreen, HCV NS3 helicase assay; stronger effect = lower value.

Several values for one entry are separate records, joined by “and”; a condition that tells them apart may be missing. Identical values can stand only once. Activity calls are given as the source filed them. Unless noted, the rule behind the calls is not given here.

`CC(C)C(CO)Nc1nc(Nc2ccc(S(=O)(=O)O)c(N)c2)c2ncn(C(C)C)c2n1` (configuration not stated): in test [1], the liver cell % of control was 101% and the parasite % of control was 105% (inactive).
Consider `CCCOc1ccc(/C=C2\SC(=O)NC2=O)cc1`, for which, in test [2], the parasite load remaining was 54.3% (inactive) and the viability was found to be 111%.
In the same order, the values of `Cn1sc(=O)n(Cc2ccccc2)c1=O` are 33% (inactive) and 94.4%.
On to `COc1cc2ncnc(Nc3cccc(O)c3)c2cc1OC`, for which, in test [2], the parasite load remaining is 52.5% (inactive) and the viability is 68.3%.
As to `O=C(Nc1cccc(Nc2cc(Nc3cccc(C(F)(F)F)c3)ncn2)c1)C1CC1`, in test [2], the parasite load remaining was 48.9% (inactive) and the viability stood at 163%.
With `C=CC(=O)Nc1cccc(N(C)c2ccnc(Nc3ccc(N4CCN(C)CC4)cc3)n2)c1`, in test [1], the liver cell % of control was 95.1% and the parasite % of control was 6.04% (inactive).
Regarding `CC(C)n1cnc2c(NCc3ccccc3O)nc(NCCCO)nc21`, in test [2], the parasite load remaining is 37.8% (inactive) and the viability is 118%.
As to `Cn1cc(C=C2C(=O)Nc3cccnc32)c2ccccc21`, in test [1], the liver cell % of control was 314% and 107% and 104%; the parasite % of control is 4.91% (inactive) and 51.8% (inactive) and 41.5% (inactive).
Take `O=C1Cc2c([nH]c3ccc([N+](=O)[O-])cc23)-c2ccccc2N1`: in test [2], the parasite load remaining is 65.2% (inactive) and the viability amounted to 128%. In test [1], the liver cell % of control is 82.9% and the parasite % of control is 65.2% (inactive).
As for `CCN1CCN(Cc2ccc(NC(=O)c3ccc(C)c(NC(=O)c4ccc5n[nH]nc5c4)c3)cc2C(F)(F)F)CC1`, in test [1], the liver cell % of control amounted to 104% and the parasite % of control is 112% (inactive).
In the same order, the values of `NS(=O)(=O)c1ccc(-c2ccc(C=C3C(=O)Nc4ccccc43)o2)cc1` are 99.7% and 90.6% (inactive).
On to `NC1CCC(Nc2nc(Nc3ccc(S(=O)(=O)N4CCCCC4)cc3)c3ncn(-c4ccccc4)c3n2)CC1` (configuration not stated), for which, in test [1], the liver cell % of control came out at 103% and the parasite % of control was 336% (inactive).
Regarding `O=Nc1c(-c2c(O)[nH]c3ccc(I)cc23)[nH]c2ccccc12`, in test [2], the parasite load remaining was 33.7% (inactive) and the viability came out at 156%.
In the same order, the values of `Cn1cnc2cc3c(Nc4cccc(Br)c4)ncnc3cc21` are 14.5% (inactive) and 165%.
Turning to `O=C(Nc1cccc(-c2csc(Nc3ccc(Cl)cc3)n2)c1)c1cccc(C(F)(F)F)c1`, in test [1], the liver cell % of control was determined as 97.6% and the parasite % of control was 115% (inactive).
In the same order, the values of `CC(C)n1cnc2c(N(Cc3ccccc3)c3cccc(Cl)c3)nc(N(CCN(C)C)Cc3ccccc3)nc21` are 82.6% and 9.42% (active).
Take `NS(=O)(=O)c1ccc(N=Nc2c(O)[nH]c3ccc(Br)cc23)cc1`: in test [2], the parasite load remaining is 34% (inactive) and the viability is 161%.
Consider `CCC(C)Oc1cc(-c2ccnc(Nc3cccc(Cl)c3)n2)ccn1` (configuration not stated), for which, in test [1], the liver cell % of control came to 58.3% and the parasite % of control was 150% (inactive).
Turning to `CC[C@H]1OC(=O)[C@H](C)C(=O)[C@H](C)[C@@H](O[C@@H]2O[C@H](C)C[C@H](N(C)C)[C@H]2O)[C@](C)(OC)C[C@@H](C)C(=O)[C@H](C)[C@@H]2N(CCCCn3cnc(-c4cccnc4)c3)C(=O)O[C@@]21C`, the parasite load remaining in test [2] was 32.3% (inactive). Besides, the viability in test [2] worked out at 63.9%. Moreover, the values for the fluorescence ratio in test [3] and in test [6] were 0.97 (inactive) and 0.92 (inactive), respectively. Besides, the values for the inhibition in test [4] and in test [5] were -9.83% (inactive) and 1.18% (inactive), respectively.
With `Nc1ncc(-c2cccnc2)nc1C(=O)c1cccnc1`, in test [1], the liver cell % of control turned out to be 98.8% and the parasite % of control was 75.4% (inactive).
In the same order, the values of `NS(=O)(=O)c1ccc(-c2cccc(C=C3SC(=O)NC3=O)c2)cc1` are 87.7% and 17% (inactive).
Turning to `NCCCn1cc(C2=C(c3c[nH]c4ccccc34)C(=O)NC2=O)c2ccccc21`, in test [2], the parasite load remaining is 53.3% (inactive) and the viability is 148%.
With `O=c1[nH]c2ccccc2c2ncnc(Nc3ccc(OC(F)(F)F)cc3)c12`, in test [1], the liver cell % of control came to 101% and the parasite % of control was 119% (inactive).
As for `CC(C)n1cnc2c(Nc3cccc(Cl)c3)nc(NCCO)nc21`, in test [2], the parasite load remaining was 37.9% (inactive) and the viability was determined as 90.9%.
For `CO[C@H]1C[C@@H]2CC[C@@H](C)[C@@](O)(O2)C(=O)C(=O)N2CCCC[C@H]2C(=O)O[C@H](C(C)C[C@H]2CC[C@@H](O)[C@H](OC)C2)CC(=O)[C@H](C)/C=C(\C)[C@@H](O)[C@@H](OC)C(=O)[C@H](C)C[C@H](C)/C=C/C=C/C=C/1C` (some centres not stated), in test [2], the parasite load remaining was 45.4% (inactive) and the viability was 63.2%.
Consider `NC(=O)Nc1sc(-c2ccccc2)cc1C(N)=O`, for which, in test [2], the parasite load remaining was 55.2% (inactive) and the viability was found to be 90.8%. In test [1], the liver cell % of control turned out to be 111% and the parasite % of control is 316% (inactive).
Regarding `COc1cc2ncnc(Nc3ccc(NC(=O)c4ccccc4)cc3)c2cc1OC`, in test [2], the parasite load remaining is 41.1% (inactive) and the viability stood at 100%.

The record behind these values is PubChem BioAssay.
